# The list is not random: actives were taken first. Their share in the collection is about 2.9%.
# Rango-impB inh = Rango-importin beta binding inhibition; Q14974; Rango CFP/YFP FRET sensor + importin beta, 45 min; Potency, µM (top dose mostly 92.2 µM), for the others: at the top dose inhibition of complex formation; 340,000 tested, 0.031% active;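 note: potency is the fitted concentration of half-maximal effect; 0% = DMSO wells and 100% = buffer wells lacking importin beta; nearly all actives have a fitted effect of over 15% in size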
# Target sequence (Q14974 whole entry, looked up): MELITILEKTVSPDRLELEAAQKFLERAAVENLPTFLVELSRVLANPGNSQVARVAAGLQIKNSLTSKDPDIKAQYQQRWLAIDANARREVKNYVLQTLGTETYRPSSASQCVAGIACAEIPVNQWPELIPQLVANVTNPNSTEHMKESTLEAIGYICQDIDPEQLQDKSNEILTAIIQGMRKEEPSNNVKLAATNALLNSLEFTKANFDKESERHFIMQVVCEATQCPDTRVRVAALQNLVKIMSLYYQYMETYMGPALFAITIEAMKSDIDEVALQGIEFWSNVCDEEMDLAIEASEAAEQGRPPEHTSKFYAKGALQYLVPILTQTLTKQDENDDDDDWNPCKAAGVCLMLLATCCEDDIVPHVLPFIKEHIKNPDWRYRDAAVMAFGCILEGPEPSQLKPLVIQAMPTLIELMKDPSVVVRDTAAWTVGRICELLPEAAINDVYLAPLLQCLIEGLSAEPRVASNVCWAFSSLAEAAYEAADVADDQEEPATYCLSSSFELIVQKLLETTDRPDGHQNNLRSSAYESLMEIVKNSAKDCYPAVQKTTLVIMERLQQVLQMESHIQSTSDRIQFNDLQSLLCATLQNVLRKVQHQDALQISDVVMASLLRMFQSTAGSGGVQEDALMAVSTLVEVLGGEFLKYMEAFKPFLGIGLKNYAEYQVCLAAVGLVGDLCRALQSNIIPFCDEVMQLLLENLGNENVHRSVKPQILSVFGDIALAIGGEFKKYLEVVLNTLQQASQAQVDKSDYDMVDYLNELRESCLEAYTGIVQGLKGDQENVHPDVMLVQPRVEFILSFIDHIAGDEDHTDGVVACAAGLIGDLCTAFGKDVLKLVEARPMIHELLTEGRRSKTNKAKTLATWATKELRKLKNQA
#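 Inhibition scored from the CFP 486 nm/YFP 530 nm FRET ratio 45 min after adding 0.125 microM importin beta to 50 nM Rango biosensor preincubated 5 min with compound (room temperature, PBS with DTT, Tween-20, BSA). No-importin wells as positive control.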
# D3 ag = activates the human D3 dopamine receptor | P35462 | D3R DiscoveRx beta-arrestin cells, luminescence, 90 min | max activation, % | 410,000 tested, 0.58% active | AID 652048; in the data active = max activation above about 30%; note: 0% is about no effect
#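 Cells at 1500/well, incubated overnight, then treated with pinned compounds (dopamine as control) for 90 min at 37 degrees C. DiscoveRx reagent added for 30 - 60 minutes at room temperature; luminescence read.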
# Rango release inh = prevents RanGTP from dissociating the Rango-importin beta complex. Biochemical FRET Rango-importin beta, RanGTP-induced dissociation. 340,000 tested, 0.071% active. Potency, µM (top dose mostly 46.1 µM), inactives show at the top dose activity change, negative = inhibition. AID 540253; note: potency is the fitted concentration of half-maximal effect; % of control where 0% means no effect; nearly all actives have a fitted effect of over 45% in size
#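 Rango FRET biosensor (snurportin-1 IBB flanked by N-terminal EYFP and C-terminal CFP10) at 0.1 uM, with 0.25 uM importin beta in PBS, 1mM DTT, 0.02% Tween-20, 0.1% BSA. 0.6 uM Ran, 2mM GTP and 0.2 uM RCC1 were then added for 45 min at room temperature. Inhibition read as loss of FRET rise.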
# D3 antag = D3 dopamine receptor (human) antagonism. D3R cells, DiscoveRx beta-arrestin luminescence, antagonist mode; hits give low values. max response, negative = inhibition, %. 360,000 tested, 2.5% active. AID 652054; in the data active = max response below about -50%; inconclusive = no clear call, values can overlap the other calls; note: % is set by controls: 0 for no effect and ±100 for the full control effect
#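 Cells plated overnight at 1500 cells/well, then exposed to library compounds with dopamine controls for 90 minutes at 37 degrees C. DiscoveRx reagent added for 30–60 minutes at room temperature; luminescence read, quantitative HTS format.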
# PTAP TSG101 blk = blocks PTAP/TSG101 interaction to inhibit HIV-1 budding; Fluorescence polarization, FITC-PTAP peptide / Tsg101 binding; AID 493005; 340,000 tested, under 10 active; Potency, µM (top dose mostly 115 µM), for inactives: top-dose activity change, negative = inhibition, hits mostly inhibitors; active = well fitted inhibition curve with a large enough effect in the main read-out, with a control signal flat, not every such curve was filed as active; inconclusive = small, poorly fitted or top-dose-only effect, or effect the other way, or a change in a side signal; inactive = no such curve, though single readings can be large or run the other way; note: potency is the fitted concentration of half-maximal effect; % of control where 0% means no effect
#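 Compounds were pin-transferred onto Tsg101 binding domain (10 uM final) in HEPES pH 7.5 buffer, then FITC-PTAP peptide was added at 50 nM final. After 20 min at RT, polarization reported peptide displacement across a qHTS concentration series.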
# Mm-Cpn inhibitor = inhibitors of Methanococcus maripaludis chaperonin TRiC (MmCpn). purified Mm-Cpn ATPase, ADP Transcreener TR-FRET. Potency, µM (series often up to 76.9 µM), inactives show at the top dose activity, negative = inhibition, actives largely listed as inhibitors. 330,000 tested, 0.031% active. AID 504842; active = well fitted inhibition curve with a large enough effect; inconclusive = small, poorly fitted or top-dose-only effect; note: potency is the fitted concentration of half-maximal effect; % is set by controls: 0 for no effect and ±100 for the full control effect; nearly all actives have a fitted effect of over 80% in size
#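 Measured: ADP formation by purified Mm-CPN. Conditions: 25 nM protein, 10 uM ATP, Tris pH 7.4 with Mg2+, K+ and DTT, 37°C for 30 min. Detection: Transcreener HTRF after 30 min at room temperature.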
# * marks the source's active call; other numbers are inactive results; ? = inconclusive; . = no result given. Unless noted, calls come from the whole dose curve.
SMILES,Rango-impB inh,D3 ag,Rango release inh,D3 antag,PTAP TSG101 blk,Mm-Cpn inhibitor
CCOc1ccccc1NC(=O)Cn1nnc2sc3c(c2c1=O)CCC(C(C)(C)C)C3 (stereo not given),.,5.6,.,.,.,.
CCOC(=O)c1cnc2ccc(C)cc2c1Nc1ccc(N2CCOCC2)cc1,-4.6%,11.8,-0.7%,-59.3*,-3.9%,-1.5%
COc1ccc2c(c1)C=C(CN1CCN(Cc3ccccc3C)C(CCO)C1)CO2 (stereo not given),-1.0%,-23.5,11.4%,?,-3.0%,0.3%
COc1ccc(/C=C\C(=O)CC(O)(c2ccccc2)C(F)(F)F)cc1 (stereo not given),-4.0%,-11.7,6.2%,-69.9*,-14.8%,0.9%
O=C(c1cc2c(s1)CCCC2)N1CCN(Cc2ccc3c(c2)OCO3)CC1,-1.6%,-25.5,2.4%,-24.4,-1.2%,1.1%
Clc1cccc(C2=NC(c3cccs3)=Nc3ccc(Br)cc3N2)c1,.,-11.8,.,.,.,.
Cc1ccc(C(CNC(=O)c2ccco2)N2CCN(C)CC2)cc1 (stereo not given),-4.2%,-9.0,1.3%,-56.9*,-1.2%,1.3%
Cc1ccc(CN2C3=NCCCN3c3ccccc32)cc1,1.1%,-3.9,-19.9%,0.0,-1.3%,-2.3%
O=C(CCCOc1ccc(Cl)cc1Cl)N1CCN(c2ccccn2)CC1,1.1%,3.5,0.6%,12.4,-9.4%,0.5%
O=C(CCc1nnc(-c2ccc(-c3ccccc3)cc2)o1)N1CCCCC1,6.2%,31.5*,-10.2%,31.4,-1.0%,1.1%
Nc1c2c(nc3ccc(Br)cc13)N(Cc1ccccc1)CC2,-0.2%,-3.3,-7.6%,-58.8*,-3.1%,-13.6%
Cc1cccnc1C(NC(=O)C1CCN(Cc2ccc(Cl)cc2)CC1)c1ccccc1 (stereo not given),.,-28.6,.,-102.4*,.,.
COc1ccc(OC)c(CNC(=O)C2CCN(S(=O)(=O)c3ccc4[nH]c(=O)oc4c3)CC2)c1,.,3.1,.,.,.,.
Cc1cccc(OCCn2c(-c3ccc(Cl)cc3)nc3ccccc3c2=O)c1C,.,2.8,.,.,.,.
Cc1cc(NC(=O)CNCC(c2ccccc2)N(C)C)c([N+](=O)[O-])cc1C (stereo not given),-4.7%,3.3,-18.9%,-53.8*,-8.0%,-1.1%
C=C(C)c1cccc(C(C)(C)NC(=O)N2CCN(C(=O)OCC)CC2)c1,.,4.5,.,0.0,.,.
CN(CC(=O)N1CCN(Cc2ccccc2)CC1)S(=O)(=O)c1ccc(F)cc1,1.0%,-8.6,-12.4%,-58.5*,0.2%,-2.1%
O=C(C1=C[C@@H](c2ccc(Br)cc2)C[C@@H](OCc2ccc(CO)cc2)O1)N1CCN(Cc2ccc3c(c2)OCO3)CC1,-1.1%,-12.7,-7.3%,-63.2*,-3.6%,.
CC(=O)c1cc(CN2CCN(Cc3ccc(C)cc3)C(CCO)C2)cs1 (stereo not given),3.7%,-4.2,3.6%,-86.3*,-1.8%,2.6%
c1ccc(CN2CCN(c3ncnc4c3cnn4-c3ccccc3)CC2)cc1,.,2.6,.,.,.,.
Cc1ccc(C)c(S(=O)(=O)Nc2ccc(S(=O)(=O)Nc3onc(C)c3C)cc2)c1,0.4%,1.1,7.3%,-51.6*,-2.2%,1.5%
CC(=O)c1cccc(CN2CCN(Cc3ccc(F)cc3)C(CCO)C2)c1 (stereo not given),2.2%,-3.9,-12.2%,?,-0.9%,-0.3%
COc1ccc(/C=C/C(=O)c2ccc(Cl)s2)cc1O,?,-7.8,1.0%,-72.1*,-6.2%,?
O=C(NC1(C(F)(F)F)NC(=O)N(CC2CCCCC2)C1=O)c1ccco1 (stereo not given),0.9%,-2.7,2.2%,-51.1*,-4.1%,0.7%
CC(C)(C)C(=O)NNC(=O)C1CC1(c1ccccc1)c1ccccc1 (stereo not given),-0.1%,44.6*,-2.0%,19.2,-2.1%,-0.2%
SMILES,Rango-impB inh,D3 ag,Rango release inh,D3 antag,PTAP TSG101 blk,Mm-Cpn inhibitor
CCOC(=O)c1sc(C)c2c1NC1(CCCCC1)NC2=O,-2.2%,46.8*,0.2%,4.1,-1.2%,0.6%
CCOc1ccc(C(=O)CCC(=O)NNC(=O)CCN2CCN(c3ccccc3)CC2)cc1,?,-4.5,-15.5%,-63.2*,-0.2%,1.2%
COc1ccc(N2CCN(CCCNC(=O)c3ccc(CS(=O)(=O)c4ccc(OC)cc4)o3)CC2)cc1,-3.3%,18.3,4.8%,-11.5,-1.8%,4.6%
Cc1ccc(CNC(=O)c2cc3sccc3n2Cc2ccc(Cl)cc2)cc1,.,-25.2,.,.,.,.
Cc1cccc(C(=O)NC(=S)Nc2ccc(S(=O)(=O)N(C)c3ccccc3)cc2)c1,-1.0%,-3.7,2.1%,-66.3*,-1.4%,-0.3%
COc1ccccc1CCNC(=O)C(=O)NCC(c1ccco1)S(=O)(=O)c1ccccc1 (stereo not given),.,-13.7,.,.,.,.
CC(Oc1ccc(Br)cc1)C(=O)N(Cc1ccccc1)c1c(N)n(Cc2ccccc2)c(=O)[nH]c1=O (stereo not given),.,-5.1,.,-60.9*,.,.
Cn1nnnc1SCC1=C(C(=O)O)N2C(=O)[C@@H](NC(=O)[C@H](OC=O)c3ccccc3)[C@H]2SC1,.,3.9,.,.,.,.
COc1cc(-c2noc(-c3nnn(-c4ccc(Cl)cc4)c3C)n2)cc(OC)c1OC,.,4.6,.,.,.,.
COc1ccc(OC)c(-c2cc(C(=O)NCc3cccs3)no2)c1,2.9%,-27.2,2.7%,-95.8*,.,-3.1%
COc1ccccc1NC(=O)CN1C(=O)CC(c2ccc(C)c(C)c2)=Nc2ccccc21,.,6.8,.,.,.,.
Cc1nnc(NC(=O)c2nc(SC(C)C)ncc2Cl)s1,.,-2.9,.,.,.,.
CC(C)CN(CC(C)C)C(=O)Nc1ccc(F)cc1F,-1.6%,-11.1,-7.3%,10.7,-6.8%,1.8%
COc1ccc(C(C)NC(=O)CN(c2cc(OC)ccc2OC)S(=O)(=O)c2ccccc2)cc1 (stereo not given),.,0.8,.,.,.,.
C(=C\c1ccccc1)/CN1CCN(C(c2ccnc3ccccc23)c2nnnn2C2CCCC2)CC1 (stereo not given),.,-9.9,.,-29.2,.,.
COc1ccc(F)cc1C(=O)C1CCCN(Cc2cnc(N3CCCC3)s2)C1 (stereo not given),-0.6%,-26.3,3.8%,-59.2*,-2.7%,2.1%
Cc1ccc2cc(CN(CCN3CCCC3)C(=O)Nc3ccc(F)cc3)c(=O)[nH]c2c1C,-0.9%,-23.6,1.8%,-77.7*,0.8%,-3.5%
CCOc1ccc(NC(=O)CN2CCN(c3ccccc3C)CC2)cc1S(=O)(=O)N1CCCC1,-0.6%,-23.8,-4.8%,-61.5*,-0.8%,?

# Screens as filed in PubChem.
